25 compounds from PubChem BioAssay AID521 (Sanford-Burnham Center for Chemical Genomics, 2006) can be followed below.

In all, about 110,000 compounds went through this assay and about 730 (0.66%) were called active. For the sample, actives were picked, then their nearest neighbours and some compounds at random. Unmarked numbers belong to inactive results. Cut-off read from the data, not from the text of the source: active = inhibition above about 50%; inconclusive = no clear call, values can overlap the other calls; inactive = below that.

For this assay, the target named is Tyrosine-protein phosphatase non-receptor type 7 (Homo sapiens) (UniProt P35236). The experiment in a line: inhibitors of human HePTP phosphatase, primary screen, biochemical, absorbance, leukemia target (AID 521).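 Note: plate controls were vehicle for no effect and reference inhibitor for full effect.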 The note with it: recombinant HePTP phosphatase activity, OD absorbance; at 20 µM; stronger effect = higher value.
Tyrosine-protein phosphatase non-receptor type 7 (Homo sapiens), sequence (P35236 whole entry, looked up): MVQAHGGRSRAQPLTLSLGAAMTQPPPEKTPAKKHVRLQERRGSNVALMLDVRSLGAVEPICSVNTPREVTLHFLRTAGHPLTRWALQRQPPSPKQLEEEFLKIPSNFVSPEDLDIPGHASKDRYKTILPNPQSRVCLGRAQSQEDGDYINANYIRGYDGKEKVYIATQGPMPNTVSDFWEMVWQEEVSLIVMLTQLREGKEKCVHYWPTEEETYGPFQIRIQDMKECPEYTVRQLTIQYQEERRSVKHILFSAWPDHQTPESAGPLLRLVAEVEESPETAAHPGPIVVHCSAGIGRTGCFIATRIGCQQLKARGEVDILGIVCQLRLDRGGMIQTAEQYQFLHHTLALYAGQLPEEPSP
The inhibition is the drop in the measured response relative to a control, in per cent. `O=C(Nc1ccc(I)cc1)c1ccc2nccnc2c1`: the inhibition is 8.3%. With `COc1ccc(-c2nnc(SCC(=O)NN)n2-c2ccccc2)cc1`, the inhibition is -0.1%.

On to `O=C(/C=C/c1ccc([N+](=O)[O-])cc1)N1CCc2ccccc2C1`, for which the inhibition is -1.1%.

`O=C(Nc1cccc(I)c1)c1ccc2c(c1)C(=O)N(CC1CCCO1)C2=O` (stereo not given): the inhibition is 6.2%. The result for `Cc1cc(C)c2nc3s/c(=C\c4ccc(N(C)C)cc4)c(=O)n3c2c1` reads 8.6%; that for `O=C(O)C1C2C=CC(O2)C1C(=O)Nc1nccs1` (stereo not given), 104% (active); that for `COc1ccc(C2SCCN2C(=O)c2cc3ccccc3oc2=O)cc1` (stereo not given), -6.8%.

For `COc1ccc(C(=O)Nc2ccccc2C(=O)NCc2ccco2)cc1`, the inhibition is 4.8%.

In the case of `O=C1c2ccccc2C(=O)c2c(NC3CCCCC3)cccc21`, the inhibition is -14.5%. The result for `COc1ccc(C(=O)Nc2nc(C34CC5CC(CC(C5)C3)C4)c(C)s2)cc1` reads -13.5%; that for `O=C(NCc1ccccn1)C(=O)Nc1ccc(Br)cc1`, 7.9%; that for `CCOc1ccccc1C(=O)Nc1ccc(Cl)cc1[N+](=O)[O-]`, -5.6%. Consider `COc1cc(C(C)=O)ccc1OC(=O)CN1C(=O)c2ccccc2C1=O`, for which the inhibition is -2.9%. The result for `O=C(NC(=O)C(Cl)(Cl)Cl)Nc1ccc(Cl)c(Cl)c1` reads 3.7%; that for `O=C(N=Nc1c(O)[nH]c2ccc(F)cc12)c1ccccc1O`, -14.6%; that for `CC(C)(C)CC(C)(C)NC(=O)CSc1nc2ccccc2s1`, 5.4%.

Consider `CN(C)c1ccc(/C=C2\SC(=S)N(c3cccc(C(=O)O)c3)C2=O)cc1`, for which the inhibition was 104% (active). In the case of `CCCCOC(=O)Nc1nnc(-c2ccco2)s1`, the inhibition was -8.6%.

Turning to `Cc1cc(N2C(=O)NC(=O)/C(=C\c3cn(C)c4ccccc34)C2=O)ccc1Br`, the inhibition was 4.9%. The result for `CC(C)=CC1C(C(=O)Nc2ccc(C)cn2)C1(C)C` (stereo not given) reads -10.2%; that for `Cc1ccc(S(=O)(=O)Nc2ccc(NC(=O)C3C4C=CC(O4)C3C(=O)O)cc2)cc1` (stereo not given), -5.5%. Regarding `Cc1ccc(/C=C/C(=O)Nc2nc3ccc(S(C)(=O)=O)cc3s2)cc1`, the inhibition was -6.1%. The result for `COC(=O)c1cc(S(=O)(=O)N2CCOCC2)ccc1Cl` reads -0.5%.

Turning to `Cc1ccc(NC(=O)c2cnn(-c3ccccc3)c2NC(=O)c2ccccc2Cl)cc1C`, the inhibition was 103% (active). The result for `O=Cc1ccc(/C=C2/SC(=S)N(c3cccc(Cl)c3)C2=O)cc1` reads 4.5%.
